Outcome and activity change, negative = inhibition data for 40 compounds are collected here from PubChem BioAssay (Tox21).

Records with an inconclusive call do not appear. A number with no mark means an inactive call. Activity calls are given as the source filed them. The call rests on the fitted dose curve; in most records, active means well fitted inhibition curve with a large enough effect in the signal ratio in the repeat runs (not every such curve was filed as active); inconclusive means weak or mixed curves, or effect the other way; inactive means no such curve, though single readings can be large or run the other way; the % refers to the signal ratio.
On the % scale 0 is the no-effect control and ±100 the full control effect.

Chain of Vitamin D3 receptor (Homo sapiens) (P11473 whole entry, looked up): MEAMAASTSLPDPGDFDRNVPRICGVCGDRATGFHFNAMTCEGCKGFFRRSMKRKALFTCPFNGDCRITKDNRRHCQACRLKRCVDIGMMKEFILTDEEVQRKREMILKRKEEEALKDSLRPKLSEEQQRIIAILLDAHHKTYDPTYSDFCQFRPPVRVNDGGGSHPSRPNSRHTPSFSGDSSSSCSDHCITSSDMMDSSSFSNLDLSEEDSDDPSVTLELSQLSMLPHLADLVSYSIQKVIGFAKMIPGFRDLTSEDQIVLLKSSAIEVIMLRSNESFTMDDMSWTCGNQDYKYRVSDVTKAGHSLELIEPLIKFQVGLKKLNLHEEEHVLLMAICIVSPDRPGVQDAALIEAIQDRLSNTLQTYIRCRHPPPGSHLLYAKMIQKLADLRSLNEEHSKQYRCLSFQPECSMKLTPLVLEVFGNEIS

The assay concerns the target Vitamin D3 receptor (Homo sapiens) (UniProt P11473). Put plainly: qHTS assay to identify small molecule antagonists of the vitamin D receptor (VDR) signaling pathway (AID 743223). The settings on record: VDR-UAS-bla HEK293T, beta-lactamase FRET ratio, 16 h; series mostly up to 61 µM. The source says: U.S. Tox21 Program National Center for Advancing Translational Sciences [NCATS] NIH Chemical Genomics Center [NCGC] U.S. Environmental Protection Agency [EPA] National Institutes of Environmental Health Sciences [NIEHS] National Toxicology Program [NTP] U.S. Food and Drug Administration [FDA] Tox21 Assay Overview: The vitamin D receptor (VDR), a member of nuclear hormone receptor superfamily, plays a critical role in calcium homeostasis and bone metabolism. It is also involved in cell differentiation and growth, and thrombogenicity.
Tox21 Assay Protocol Summary: VDR-bla cells were dispensed at 2,000 cells/5 uL of assay medium per well into black wall/clear-bottom 1536-well plates using a Multidrop Combi (Thermo Fisher Scientific, Waltham, MA) dispenser. After the assay plates were incubated at a 37C and 5% CO2 for 4 h, 23 nL of compounds dissolved in DMSO, positive controls or DMSO only was transferred to the assay plate by a Pintool station (Kalypsys, San Diego, CA), followed by addition of 1 uL of 1alpha, 25-Dihydroxy Vitamin D3 (3 nM, final concentration in the wells) using a Bioraptr Flying Reagent Dispenser (FRD) workstation (Beckman Coulter, Indianapolis, IN). The plates were incubated at 37C and 5% CO2 for 16 h, and then 1 uL of LiveBLAzerTM B/G FRET substrate was added using a Bioraptr FRD. The plates were incubated at room temperature for 2 h and fluorescence intensity was measured by an Envision plate reader (PerkinElmer, Shelton, CT).
Take `CCCCC(CC)COC(=O)COc1ccc(Cl)cc1Cl` (stereo not given): the result was inactive.

Consider `Clc1ccc(Cn2c(CN3CCCC3)nc3ccccc32)cc1`, for which the outcome was inactive. Regarding `COc1cc(Cl)c(OC)cc1N`, the result was inactive.

With `O=[N+]([O-])c1cccc(S(=O)(=O)O)c1`, the outcome was inactive. The same measure, in the same setting: the same measure for `NC(=O)C(c1ccccc1)(c1ccccc1)[C@@H]1CCN(CCc2ccc3c(c2)CCO3)C1`: “inactive”. On the same count and under the same terms, the entry for `CC1(c2ccccc2)OC(C(=O)O)=CC1=O` (stereo not given) is “inactive”; for `Cc1ncc(CO)c(C=O)c1O` it is “inactive”; for `C=CC(=O)OCCOc1ccccc1` it is “inactive”.

Consider `COc1ccc2cccc(CCNC(C)=O)c2c1`, for which the outcome was inactive. As to `CCCCCCCCCc1ccc(OCCOCCO)cc1`, the outcome was inactive. On the same count and under the same terms, the entry for `CC(C)O.CC(C)O.CCOC(=O)/C=C(\C)O.CCOC(=O)/C=C(\C)O.[Ti]` is “inactive”. On the same count and under the same terms, the same measure for `O=C(CS)Nc1ccccc1`: “inactive”; for `COc1cc2c(cc1OC)C(C(C(=O)N(CCc1ccc(OC)c(OC)c1OC)CCc1ccc(OC)c(OC)c1OC)c1ccccc1)=NCC2` (stereo not given): “inactive”; for `CCC(C)(C)CC`: “inactive”.

On to `O=C(OCCc1ccccc1)c1ccccc1`, for which the result was inactive. The same measure, in the same setting: the entry for `CCOC(=O)NCCOc1ccc(Oc2ccccc2)cc1` is “inactive”; for `O=C(NCCO[N+](=O)[O-])c1cccnc1` it is “inactive”.

In the case of `CC[N+](C)(CC)CCOC(=O)C(O)(c1ccccc1)C1CCCCC1` (stereo not given), the outcome was inactive. Same read-out and setting: the same measure for `C[Si](C)(CCCN)O[Si](C)(C)CCCN`: “inactive”; for `Cc1cc(N)c2cc(NC(=O)Nc3ccc4nc(C)cc(N)c4c3)ccc2n1`: “inactive”; for `NCC(=O)CCC(=O)O`: “inactive”. Same read-out and setting: the same measure for `CCCCCCCCCCCc1ccccc1`: “inactive”. Consider `C/C(=C(\CCOP(=O)(O)O)SC(=O)c1ccccc1)N(C=O)Cc1cnc(C)nc1N`, for which the activity change, negative = inhibition was 2.53% [at 6.95 µM]. With `CCN(CC)CCOC(=O)C(Cc1cccc2ccccc12)CC1CCCO1` (stereo not given), the outcome was inactive. The same measure, in the same setting: the entry for `O=C1C(O)=C(O)C(=O)C(O)=C1O` is “inactive”; for `CC(C)Nc1ccc(NC(C)C)c2c1C(=O)c1ccccc1C2=O` it is “inactive”. Still for that read-out and setting: the entry for `C/C=C/C=C/CO` is “inactive”.

Take `COCC(C)OC(C)=O` (stereo not given): the outcome was inactive.

As for `CCCNCC(O)COc1ccccc1C(=O)CCc1ccccc1` (stereo not given), the result was inactive. On the same count and under the same terms, the entry for `CCC(Cl)CCC(Cl)C(Cl)CC(Cl)C(Cl)C(Cl)CCl` (stereo not given) is “inactive”; for `CCCCC` it is “inactive”; for `CN(C)CCN(Cc1ccc(Cl)cc1)c1ccccn1` it is “inactive”. For the compound `Nc1ccc([N+](=O)[O-])c(C(F)(F)F)c1`, the result was inactive.

`COC(C)(C)CCO`: the outcome was inactive. For the compound `O=CC1CC=CCC1` (stereo not given), the result was inactive. Turning to `CCN(CC)CCOC(=O)C(c1ccccc1)C1CCCCC1` (stereo not given), the result was inactive. Same read-out and setting: the entry for `CC(C)OC(=O)C(C)N(C(=O)c1ccccc1)c1ccc(F)c(Cl)c1` (stereo not given) is “inactive”; for `CCOC(=O)C(F)(F)F` it is “inactive”; for `CCN(CC)CCNC(=O)c1cc(Br)c(N)cc1OC` it is “inactive”. In the case of `C[N+]1(C)CCC(OC(=O)C(O)(c2ccccc2)C2CCCC2)C1` (stereo not given), the outcome was inactive.
